Laboratory results reported in PubChem BioAssay (Tox21).
Records with an inconclusive call do not appear. Activity calls are given as the source filed them. Unless noted, calls come from the whole dose curve; as a rule, active = well fitted curve in the direction sought with a large enough effect in the repeat runs; inconclusive = weak or mixed curves; inactive = no such curve, though single readings can be large; an effect the other way counts as inactive or inconclusive.

Tests used:
[1] = qHTS assay for small molecules that induce genotoxicity in human embryonic kidney cells expressing luciferase-tagged ATAD5 (AID 651632); note: nearly all actives have a fitted effect of over 15% in size
How it was run: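 Luminescence read-out: after 16 hr compound exposure at 37C, ATAD5-luciferase HEK293T cells received Amplite, 30 min RT, then CCD imaging. A rise in signal marks genotoxic stress.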

[2] = qHTS assay for small molecule agonists of the p53 signaling pathway - cell viability (AID 651633; calls by dose curve;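 note: p53RE-bla HCT reporter cells with a stable beta-lactamase p53 reporter; series mostly up to about 83 µM; nearly all actives have a fitted effect of over 30% in size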)
How it was run: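 p53RE-bla cells, seeded at 4,000 per well and rested 5 h at 37 C/5% CO2, received compounds in DMSO for 16 h at 37 C. CellTiter-Glo was then added, and luminescence was read after 30 min at room temperature to gauge cytotoxicity.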

[3] = qHTS assay for small molecules that induce genotoxicity in human embryonic kidney cells expressing luciferase-tagged ATAD5 - cell viability (AID 651634; calls by dose curve; note: nearly all actives have a fitted effect of over 25% in size)
How it was run: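 HEK293T ATAD5-luc cells, 2,000/well; compound 15.5 hr, 37C/5% CO2; CellTiter-Fluor 30 min, 37C; fluorescence read.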

[4] = qHTS assay for small molecule disruptors of the mitochondrial membrane potential - cell viability (AID 720634; calls by dose curve;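 note: human HepG2 liver cancer cells; series mostly up to about 83 µM; nearly all actives have a fitted effect of over 20% in size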)
How it was run: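 Luminescence from CellTiter-Glo (ATP content) gave viability in HepG2 cells, read in the same wells as the MMP dye assay after 1 hr compound exposure at 37 C.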

[5] = qHTS assay for small molecule disruptors of the mitochondrial membrane potential (AID 720635)
How it was run: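 HepG2 cells (2,000/well) attached overnight at 37C, then took compound for 1 hr at 37C, 5% CO2. Mito-MPS dye was added for 30 min; fluorescence was read at 490/535 nm (monomers) and 540/590 nm (aggregates).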

[6] = qHTS assay to test for compound auto fluorescence at 590 nm (red) in HepG2 cells (AID 720674)
How it was run: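 Rose Bengal sodium served as the red fluorophore standard. HepG2 monolayers (overnight attachment, MEM with 10% FBS) were exposed to test compounds for 1 hr at 37 C and read at Ex 540/Em 590 nm.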

[7] = qHTS assay to test for compound auto fluorescence at 535 nm (green) in HepG2 cells (AID 720675)
[8] = qHTS assay to test for compound auto fluorescence at 460 nm (blue) in HEK293 cells (AID 720678)
How it was run: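 Blue read-out at excitation 405 nm and emission 460 nm follows overnight compound exposure of HEK293 cells at 37C in 5% CO2. Activity is given as auto fluorescence equivalency to triamterene.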

[9] = qHTS assay to test for compound auto fluorescence at 590 nm (red) in HEK293 cells (AID 720679)
How it was run: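 Red channel, Ex/Em 540/590nm; signal expressed as equivalency to Rose Bengal sodium. HEK293, 2,000 cells/well, 10% dialyzed FBS; 23 nL compound pinned after 4-5 hr attachment; overnight 37C/5% CO2 before reading.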

[10] = qHTS assay to test for compound auto fluorescence at 535 nm (green) in HEK293 cells (AID 720680)
[11] = qHTS assay to test for compound auto fluorescence at 535 nm (green) in HEK293 cell free culture (AID 720682)
How it was run: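 Fluorescein serves as the green reference fluorophore; each compound's intrinsic emission at 535 nm (excitation 485 nm) is reported as an equivalent amount of that dye, measured in serum-containing DMEM without cells.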

[12] = qHTS assay to test for compound auto fluorescence at 590 nm (red) in HEK293 cell free culture (AID 720683)
How it was run: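 Tox21 10K library compounds were pinned into cell-free DMEM with 10% FBS and fluorescence was read at excitation 540 nm. Activity is expressed as Rose Bengal sodium equivalency.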

[13] = qHTS assay to test for compound auto fluorescence at 590 nm (red) in HepG2 cell free culture (AID 720684)
How it was run: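 Ex 540 / Em 590 nm read of compound in cell-free MEM (10% FBS). Rose Bengal sodium reference.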

[14] = qHTS assay to test for compound auto fluorescence at 460 nm (blue) in HepG2 cell free culture (AID 720685)
How it was run: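 Cell-free plates of MEM plus 10% FBS received 23 nL compound or DMSO vehicle; blue-channel (405/460 nm) intensity scored against triamterene as reference fluorophore.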

[15] = qHTS assay to test for compound auto fluorescence at 535 nm (green) in HepG2 cell free culture (AID 720686)
[16] = qHTS assay to test for compound auto fluorescence at 460 nm (blue) in HepG2 cells (AID 720687)
How it was run: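 Cells (2,000/well in MEM with 10% FBS) attached overnight at 37 C, then were exposed to compound or DMSO for 1 hr at 37 C, 5% CO2. Fluorescence read at Ex/Em 405/460 nm, expressed as triamterene-equivalent signal.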

[17] = qHTS assay for small molecule agonists of the p53 signaling pathway (AID 651631; calls by dose curve; note: nearly all actives have a fitted effect of over 15% in size)
How it was run: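 Read-out is beta-lactamase FRET fluorescence measured 2 h after substrate addition at room temperature, in HCT-116 cells with a p53 response element-driven reporter exposed to compounds for 16 h at 37 °C.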

[18] = qHTS assay to test for compound auto fluorescence at 460 nm (blue) in HEK293 cell free culture (AID 720681)
How it was run: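 Test compounds were pinned into cell-free culture medium (DMEM with 10% FBS) and fluorescence was read directly at Ex/Em 405/460 nm. Signals were expressed as fluorescence equivalents of triamterene, with DMSO vehicle as control.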

[19] = target: Glucocorticoid receptor (Homo sapiens) (UniProt P04150); assay: qHTS assay to identify small molecule agonists of the glucocorticoid receptor (GR) signaling pathway (AID 720691; active = well fitted activation curve with a large enough effect in the signal ratio in the repeat runs, not every such curve was filed as active; the % refers to the signal ratio)
How it was run: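 HeLa GR-bla reporter line; cells pre-incubated 4 h, compound in DMSO 18 h at 37 C; LiveBLAzer B/G FRET substrate 2 h RT; fluorescence intensity read-out.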

[20] = target: Glucocorticoid receptor (Homo sapiens) (UniProt P04150); assay: qHTS assay to identify small molecule antagonists of the glucocorticoid receptor (GR) signaling pathway (AID 720692; active = well fitted inhibition curve with a large enough effect in the signal ratio in the repeat runs, not every such curve was filed as active; the % refers to the signal ratio)
How it was run: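 Read-out: beta-lactamase FRET substrate fluorescence, 2 h at room temperature, in HeLa cells stably carrying a GRE-driven bla reporter. Compounds were co-incubated with 5 nM dexamethasone agonist (final) for 18 h at 37 C.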
% is set by controls: 0 for no effect and ±100 for the full control effect.

Glucocorticoid receptor (Homo sapiens), sequence (P04150 whole entry, looked up): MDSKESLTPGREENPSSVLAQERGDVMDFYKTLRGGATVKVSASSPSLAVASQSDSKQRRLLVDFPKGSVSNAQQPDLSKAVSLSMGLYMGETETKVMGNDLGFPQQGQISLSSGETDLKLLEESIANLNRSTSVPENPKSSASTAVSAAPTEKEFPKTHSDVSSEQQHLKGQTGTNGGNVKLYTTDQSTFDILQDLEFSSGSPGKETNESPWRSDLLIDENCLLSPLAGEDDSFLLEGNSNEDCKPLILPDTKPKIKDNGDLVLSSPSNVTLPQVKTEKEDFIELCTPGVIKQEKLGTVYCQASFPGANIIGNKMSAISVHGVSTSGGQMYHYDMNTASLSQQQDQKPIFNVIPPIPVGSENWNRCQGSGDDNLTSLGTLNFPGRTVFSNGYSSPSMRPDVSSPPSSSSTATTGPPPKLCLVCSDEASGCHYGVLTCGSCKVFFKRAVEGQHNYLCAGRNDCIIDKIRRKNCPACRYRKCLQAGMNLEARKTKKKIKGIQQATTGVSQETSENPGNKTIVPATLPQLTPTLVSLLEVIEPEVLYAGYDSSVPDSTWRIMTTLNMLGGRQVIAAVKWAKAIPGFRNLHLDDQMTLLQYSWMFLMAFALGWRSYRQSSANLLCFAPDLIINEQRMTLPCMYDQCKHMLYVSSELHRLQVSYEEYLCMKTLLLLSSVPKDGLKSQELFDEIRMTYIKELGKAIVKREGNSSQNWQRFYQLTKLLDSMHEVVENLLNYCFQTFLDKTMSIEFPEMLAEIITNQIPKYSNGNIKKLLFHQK

CN1[C@@H]2CC[C@H]1CC(OC(=O)c1c[nH]c3ccccc13)C2 (some centres undefined)
inactive: Potency [1] | Potency [2] | Potency [3] | Potency [4] | Potency [5] | outcome [6] | outcome [7] | outcome [8] | outcome [9] | outcome [10] | outcome [11] | outcome [12] | outcome [13] | outcome [14] | outcome [15] | outcome [16]

CCCCCCCCOC(=O)CCCCCCCCC(=O)OCCCCCCCC
inactive: Potency [17] | Potency [1] | Potency [3] | Potency [4] | outcome [6] | outcome [7] | outcome [8] | outcome [9] | outcome [10] | outcome [18] | outcome [11] | outcome [12] | outcome [14] | outcome [15] | Potency [19] | Potency [20]

Cc1c(-c2ccccc2)oc2c(C(=O)OCCN3CCCCC3)cccc2c1=O
inactive: Potency [17] | Potency [1] | Potency [4] | Potency [5] | fluorescence, relative to Rose Bengal [6] 0.822% [at 18.6 µM] | fluorescence, % of fluorescein control [7] 0.273% [at 18.6 µM] | fluorescence, % of triamterene [8] -0.209% [at 18.6 µM] | fluorescence, % of fluorescent control [9] 0.0102% [at 18.6 µM] | fluorescence, % of fluorescent control [18] 0.0764% [at 18.6 µM] | activity change [11] -0.0846% [at 18.6 µM] | fluorescence, % of fluorescent control [12] -0.0474% [at 18.6 µM] | fluorescence, % of Rose Bengal [13] -0.137% [at 18.6 µM] | fluorescence, % of fluorescent control [14] -0.115% [at 18.6 µM] | fluorescence, % of fluorescein control [15] 0.0304% [at 18.6 µM] | fluorescence, % of fluorescent control [16] -0.0666% [at 18.6 µM] | Potency [19] | Potency [20]

FC(F)(F)C(F)(F)C(F)(F)C(F)(F)C(F)(F)C(F)(F)C(F)(F)C(F)(F)Br
inactive: Potency [1] | Potency [2] | Potency [3] | Potency [4] | Potency [5] | outcome [6] | outcome [7] | outcome [8] | outcome [9] | outcome [10] | outcome [18] | outcome [11] | outcome [12] | outcome [13] | outcome [14] | outcome [15] | Potency [19] | Potency [20]

CCOC(=O)C1CC(=O)C(=C(O)C2CC2)C(=O)C1 (centres undefined)
inactive: Potency [17] | Potency [1] | Potency [4] | outcome [6] | outcome [7] | outcome [8] | outcome [9] | outcome [10] | outcome [18] | outcome [11] | outcome [12] | outcome [13] | outcome [14] | outcome [15] | outcome [16] | Potency [19] | Potency [20]

CCOc1ccc2nc(N)sc2c1
inactive: Potency [17] | outcome [7] | outcome [8] | outcome [10] | outcome [18] | outcome [11] | outcome [12] | outcome [13] | outcome [14] | outcome [15] | outcome [16] | Potency [19] | Potency [20]

O=C1CCN(c2ccccc2)N1
inactive: Potency [17] | Potency [1] | Potency [4] | Potency [5] | outcome [7] | outcome [8] | outcome [9] | outcome [10] | outcome [18] | outcome [11] | outcome [12] | outcome [13] | outcome [14] | outcome [15] | outcome [16] | Potency [20]

CN(C)CC[C@@H](c1ccc(Cl)cc1)c1ccccn1
inactive: Potency [17] | Potency [2] | Potency [4] | Potency [5] | outcome [6] | outcome [7] | outcome [8] | outcome [9] | outcome [10] | outcome [18] | outcome [11] | outcome [12] | outcome [14] | outcome [15] | outcome [16] | Potency [20]
